# BAZ2B inh = BAZ2B (human) inhibition; Potency, µM (highest dose often 114 µM), without a hit: at the highest dose activity change, negative = inhibition, usual class: inhibitors; AID 504333; 360,000 compounds, 4.4% hits; Q9UIF8; AlphaScreen BAZ2B-H3K14Ac peptide displacement; further: potency means the concentration at half of the fitted maximal effect; on the % scale 0 is the no-effect control and ±100 the full control effect; nearly all actives have a fitted effect of over 60% in size
#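 Complex of BAZ2B and biotin-H3K14Ac (50 nM apiece) forms over 30 min at RT, then faces library compounds up to 110 uM for another 30 min; AlphaScreen beads added, 20 min dark incubation, luminescence read.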
# JMJD2A Tudor = blocks the human JMJD2A Tudor domain; O75164; AlphaScreen JMJD2A-Tudor / H3K4me3 peptide binding; Potency, µM (series often up to 114 µM), for the others: at the top dose activity change, negative = inhibition, hits mostly inhibitors; 390,000 compounds, 4.4% hits; AID 504339; further: potency means the concentration at half of the fitted maximal effect; on the % scale 0 is the no-effect control and ±100 the full control effect; nearly all actives have a fitted effect of over 50% in size
# Target sequence (O75164 whole entry, looked up, the tested form may be a part): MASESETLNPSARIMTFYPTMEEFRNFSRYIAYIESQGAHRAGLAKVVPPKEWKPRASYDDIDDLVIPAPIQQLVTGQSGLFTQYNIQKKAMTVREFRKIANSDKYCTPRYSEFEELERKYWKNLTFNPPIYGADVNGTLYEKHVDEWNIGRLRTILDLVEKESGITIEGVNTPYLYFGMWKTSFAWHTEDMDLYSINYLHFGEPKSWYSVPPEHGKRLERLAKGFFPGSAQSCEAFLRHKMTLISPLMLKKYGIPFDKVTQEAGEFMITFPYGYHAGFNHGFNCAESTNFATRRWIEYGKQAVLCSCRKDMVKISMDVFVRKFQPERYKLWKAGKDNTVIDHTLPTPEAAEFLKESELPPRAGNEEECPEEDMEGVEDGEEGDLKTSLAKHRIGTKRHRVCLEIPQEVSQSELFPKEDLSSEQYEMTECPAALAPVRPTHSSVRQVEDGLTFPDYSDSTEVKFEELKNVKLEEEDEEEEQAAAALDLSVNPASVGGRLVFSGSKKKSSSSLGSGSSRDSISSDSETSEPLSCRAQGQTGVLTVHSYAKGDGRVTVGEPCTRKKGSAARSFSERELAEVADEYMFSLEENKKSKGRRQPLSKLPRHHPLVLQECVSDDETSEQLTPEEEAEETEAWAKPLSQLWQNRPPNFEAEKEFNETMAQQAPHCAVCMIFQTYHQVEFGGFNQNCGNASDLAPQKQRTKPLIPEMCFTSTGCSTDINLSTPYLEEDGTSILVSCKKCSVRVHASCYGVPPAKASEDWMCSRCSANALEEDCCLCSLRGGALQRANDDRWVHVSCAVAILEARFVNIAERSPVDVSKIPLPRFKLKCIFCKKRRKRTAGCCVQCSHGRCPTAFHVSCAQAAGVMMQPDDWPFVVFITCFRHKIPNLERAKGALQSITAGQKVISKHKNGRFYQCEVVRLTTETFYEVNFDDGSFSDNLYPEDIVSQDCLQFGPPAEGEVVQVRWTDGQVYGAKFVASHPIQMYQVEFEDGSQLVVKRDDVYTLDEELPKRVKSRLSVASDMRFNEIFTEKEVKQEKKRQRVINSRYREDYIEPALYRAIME
# HP1b binding inh = blocks HP1-beta chromodomain binding to methylated histone tails; AlphaScreen HP1-beta / biotin-H3K9me3 peptide binding; P83916; 390,000 compounds, 0.56% hits; Potency, µM (top dose mostly 114 µM), for inactives: at the highest dose activity change, negative = inhibition, most hits filed as inhibitors; further: potency means the concentration at half of the fitted maximal effect; nearly all actives have a fitted effect of over 70% in size
#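 HP1-beta protein (50 nM final) preincubated 30 min at room temperature with biotinylated H3(1-18)K9me3 peptide (50 nM) in PBS pH 7.4, 0.01% Tween-20, then compound added for 30 min. AlphaScreen streptavidin donor/nickel chelate acceptor beads (10 ug/mL final), 30 min dark, luminescence read.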
# G9a block = blocks human histone lysine methyltransferase G9a; G9a H3K9 monomethylation, AlphaScreen, 2 h; 350,000 compounds, 8.8% hits; Potency, µM (series often up to 102 µM), for inactives: at the top dose activity, negative = inhibition, hits mostly inhibitors; Q96KQ7; further: potency means the concentration at half of the fitted maximal effect; on the % scale 0 is the no-effect control and ±100 the full control effect; nearly all actives have a fitted effect of over 75% in size
#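 Using a bead-based AlphaScreen, monomethylated H3K9 product from 2 h room-temperature reactions (G9a 20 nM, peptide 500 nM, SAM 20 uM) was detected with 0.5 ug/mL rabbit anti-H3K9me1 antibody.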
# Six1-Eya2 inh = inhibitors of human Six1/Eya2 interaction; Q15475+O00167; AlphaScreen GST-Six1/His-Eya2 binding, biochemical; hits give low values; activity change, % (no concentration beside the values); 360,000 compounds, 0.56% hits; AID 651725; in the data active means activity change below about -65%; inconclusive means mostly about -30% to -63%; further: on the % scale 0 is the no-effect control and ±100 the full control effect
#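 Homogeneous AlphaScreen proximity assay pairing GST-Six1 with His-tagged Eya2 (added as 5X mix: 250 nM and 500 nM) in 50 mM Tris pH 8.0, 300 mM NaCl, 1 mM TCEP. Glutathione donor and nickel acceptor beads; 1 h, 37 °C, dark.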
# CtBP-E1A inh = CtBP/E1A binding inhibition; AID 651724; 340,000 compounds, 0.49% hits; activity change, % (test concentration not listed); AlphaScreen GST-E1A/His-CtBP binding, 1536-well; hits give low values; in the data active means activity change below about -65%; inconclusive means mostly about -30% to -63%; further: on the % scale 0 is the no-effect control and ±100 the full control effect
#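 Homogeneous bead-based format: GST-tagged E1A captured on glutathione donor beads, His-tagged CtBP on nickel acceptor beads; compounds precede bead addition by 2 h at 37 °C.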
# Starred values were filed as active, the others as inactive; ? = inconclusive; . = no result shown; [ ] = dose if it differs, or a comment. The list is not random: actives were taken first. Their share in the collection is about 10%. Unless noted, the call rests on the fitted dose curve; in most records, active means well fitted inhibition curve with a large enough effect; inconclusive means small, poorly fitted or top-dose-only effect; inactive means no such curve, though single readings can be large or run the other way.
SMILES,BAZ2B inh,JMJD2A Tudor,HP1b binding inh,G9a block,Six1-Eya2 inh,CtBP-E1A inh
CCOc1ccc(CNC(=O)CN2C(=O)CSc3ccc(S(=O)(=O)N4CCOCC4)cc32)cc1OC,-11.0%[57.1 µM],-27.7%,68.1%,12.1%,1.6,1.6
Clc1cccc(C2CCN(Cc3nc(CC4CC4)no3)C2)c1 (stereo not given),-7.7%,-34.0%,40.1%,48.7%,2.5,1.8
CCC(=O)N1CCc2cc(Br)cc(S(=O)(=O)NCc3ccco3)c21,-5.4%,-14.9%,16.5%,44.7µM*,-10.4,-12.7
OCCN1CCN(C(c2cccs2)c2ccc3cccnc3c2O)CC1 (stereo not given),20µM*,.,.,?,.,.
COc1ccc(OCC(=O)NNC(=O)Cn2c(=O)cnc3ccccc32)cc1,?,-1.4%,43.7%,70.8µM*,-2.5,2.4
COC(=O)C[C@H]1c2cc(C(F)(F)F)ccc2S(=O)(=O)N1C(C)(C)C,.,-13.6%,25.1%,.,8.4,2.5
O=C(NC(=S)Nc1ccc([N+](=O)[O-])cc1)c1ccco1,.,.,.,.,-1.7,5.9
N#CC1=C(N)C2=C(N3CCCCC3)CCCC2C1(C#N)C#N (stereo not given),50.1µM*,-29.8%,12.2%,?,-16.1,-25.7
O=C(O)CSc1nc2c(c(C(F)(F)F)n1)CCCC2,-4.4%,-14.7%,22.7%,-0.7%[12.7 µM],-0.1,-5.1
N#CCCN(Cc1cccnc1)C(=O)Nc1ccccc1,4.8%,-26.1%,8.7%,-17.8%[12.7 µM],5.2,-14.3
COc1ccccc1CCNC(=O)c1ccc(-c2nc(CSc3ccc(C)cc3)c(C)o2)cc1,-10.1%,-16.9%,24.7%,-26.7%[59 µM],.,.
CCOc1cnc(-c2ccc(Cl)cc2)o1,-19.8%,8.7%,12.6%,?,-2.0,3.5
Cc1ccc(C)c(-n2cc(CNCCc3cnccn3)c(-c3ccccc3)n2)c1,-19.8%,-7.8%,30.7%,-0.4%,-0.1,.
CC1=NN(c2ccccc2)C(=O)C1,-32.1%,-15.1%,25.1%,-58.7%[59 µM],4.5,-5.0
COc1ccccc1C1CC(=O)Oc2cc3c(cc21)OCO3 (stereo not given),.,.,.,35.5µM*,.,.
C#CCOCCOCCOCCNc1nc(N2CCN(C(=O)Cn3cc(CC(C)O)nn3)CC2)nc(N2CCN(C(=O)[C@H](C)n3cc(CCCN=C(N)N)nn3)CC2)n1 (stereo not given in full),79.4µM*,44.7µM*,-10.4%,7.08µM*,4.5,7.9
NC(c1csc(Nc2ncccn2)n1)c1ccccc1Cl (stereo not given),.,.,.,.,-67.9*,-66.1*
C=CCN1C(C(=O)c2ccccc2)=C(OC(=O)COc2ccccc2)c2ccccc2S1(=O)=O,?,20µM*,-0.9%,?,15.9,6.1
COc1ccc(N2CCN(C(=O)c3cc4c(-c5ccccc5F)nn(C)c4s3)CC2)cc1,.,11.2µM*,?,11.2µM*,.,.
Cc1cc2c(cc1C)[n+](C)cn2CC(O)COCc1ccccc1 (stereo not given),7.3%,?,5.1%,5.62µM*,1.4,-5.5
O=C(O)c1cn[nH]c1-c1cccc([N+](=O)[O-])c1,-22.4%,-29.2%,1.9%,35.5µM*,-12.0,2.2
CCc1nnc(NC(=O)CN2CC(C)OC(C)C2)s1 (stereo not given),-2.9%,-1.4%,13.5%,14.4%,-6.8,.
O=C(CSc1nnc(Cc2cc(=O)[nH]c(=O)[nH]2)n1-c1ccc(F)cc1)NC1CCCC1,-1.3%,-0.7%,54.0%,79.4µM*,-0.5,1.1
O=C(c1cc([N+](=O)[O-])ccc1Cl)N1c2ccccc2Sc2ccccc21,?,?,-34.2%,8.91µM*,?,-10.2
CC(C)Cc1c2c([nH]c(=S)c1C#N)CCCC2,-29.7%,56.2µM*,-23.6%,2.24µM*,1.0,-9.3
SMILES,BAZ2B inh,JMJD2A Tudor,HP1b binding inh,G9a block,Six1-Eya2 inh,CtBP-E1A inh
Cc1cccc(C(=O)Nc2sc3c(c2C(=O)O)CCCC3)c1,-22.9%,?,?,?,4.5,-11.4
S=C1NC2(CCCCC2)Nc2ccccc21,?,-16.8%,6.8%,44.7µM*,-13.8,-8.9
CC(=O)c1ccc2noc(-c3ccc(Cl)cc3)c2c1,-13.3%,-14.0%,35.8%,?,1.1,8.0
CCN1CCN(C(c2ccc(C(F)(F)F)cc2)c2ccc3cccnc3c2O)CC1 (stereo not given),28.2µM*,50.1µM*,?,2.51µM*,-86.0*,-1.0
O=C1CC(=O)N(CCNc2ncc(C(F)(F)F)cc2Cl)C(=O)N1,-36.3%,-26.1%,0.6%,6.6%[59 µM],-6.2,3.9
COc1ccccc1-c1nnc2sc(-c3ccc(N(C)C)cc3)nn12,5.0%,1.4%,33.8%,-23.7%,-2.3,1.8
CC(=O)NC(c1ccc(F)c(F)c1)c1nc(-c2cccc(C(C)C)c2)cs1 (stereo not given),.,.,.,.,-2.7,8.5
CC1CCN(CC(=O)Nc2ccc(S(=O)(=O)N3CCC(C)CC3)cc2)CC1,?,0.794µM*,?,.,1.8,-5.1
CCNc1c(NC(=O)C2CCC(C)CC2)c(=O)oc2ccccc12 (stereo not given),5.1%,-5.6%,-19.6%,23.7%,6.1,1.8
C=CCNc1sc(C(=O)c2cccs2)c(N)c1C#N,-1.0%,-21.6%,18.6%,12.6µM*,-1.5,-6.9
Cc1oc(C)c2c(=O)cc(-c3ccc4c(c3)OCO4)cc(OC(=O)c3ccccc3Cl)c12,44.7µM*,63.1µM*,-3.9%,?,.,.
Cc1ccc(CNC(=O)Cn2cc3c(n2)-c2c(oc(C(=O)N4CCOCC4)c2C)CC3)cc1,?,-12.5%,33.2%,-4.7%[59 µM],.,.
CCOc1cc(N2CCOCC2)c(OCC)cc1NC(=O)c1cc(S(=O)(=O)N2CCOCC2)ccc1Cl,?,?,-16.0%,50.1µM*,1.8,7.4
N#CC1=C(N)NC(SCc2ccc(Br)cc2)=C(C#N)C12CCCCC2,?,?,-3.9%,?,17.5,-21.5
O=S(=O)(Nc1ccc(N2CCOCC2)cc1)c1cc(Cl)ccc1Cl,-31.2%,?,-6.4%,44.7µM*,-17.1,-14.2
CCc1ccc(CNCc2c(C(=O)O)c(C)n(Cc3c(F)cccc3Cl)c2C)cc1,?,?,-2.1%,-28.7%[59 µM],.,.
COC(=O)c1ccc(N2C(c3ccsc3)=Cc3cc4c(cc3C2CC(=O)c2ccco2)OCO4)cc1 (stereo not given),.,.,.,.,-15.0,-4.5
COc1cccc(C(=O)Nc2nnc(-c3cccs3)o2)c1,?,-12.8%,50.2%,-4.4%,-19.6,-25.1
CCCCCCCCN1C(=O)[C@H](CC(=O)N2CCN(C(=O)C3CC3)CC2)C[C@@]2(C(=O)OCC)CCCC=C12,.,.,.,.,10.9,19.6
